Compounds with a hit are over-represented: about 3.8% of the library has one in this group of screens.
ATXN2 expr inh = reduces ATXN2 reporter expression in HEK-293 cells; 0.72% of 360,000 active; HEK-293 ATXN2-luciferase reporter, luminescence, 24 h; AID 1745845; Potency, µM (top dose mostly 57 µM), for inactives: top-dose activity change, negative = inhibition, most hits filed as inhibitors; note: % is set by controls: 0 for no effect and ±100 for the full control effect; nearly all actives have a fitted effect of over 55% in size
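ATXN2-luciferase reporter cells (luciferase flanked by upstream and downstream ATXN2 gene portions) were treated 24 h at 37 °C with compounds at up to 57 uM. SteadyGlo luminescence gave expression; GF-AFC fluorescence gave viability.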
HT1080-NT tox = kills 2HG-producing HT-1080-NT fibrosarcoma cells | 1.6% of 360,000 active | AID 686970 | Potency, µM (doses to about 46.1 µM), for inactives: at the top dose activity, negative = less viability, actives largely listed as cytotoxic | HT-1080-NT fibrosarcoma viability, CellTiter-Glo ATP luminescence, 48 h;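 note: NT is the 2HG producing partner of a matched IDH1 knockdown line; 0% = DMSO-treated cells and -100% = media-only wells without cells; nearly all actives have a fitted effect of over 55% in size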
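HT-1080-NT fibrosarcoma cells (2HG-overproducing), 750 cells/well in RPMI with 5% FBS, dosed after 2 h and incubated 48 h at 37C. CellTiter-Glo luminescence normalized to DMSO and no-cell wells; concentration-response curves fitted and classed.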
HepG2 tox-1 = HepG2 cytotoxicity, counter-screen for TGF-b inhibitors. HepG2 CAGA-GFP viability, ATP luminescence, 18 h. Potency, µM (titrated, usually from 46.1 µM), for inactives: at the highest dose activity change, negative = cytotoxicity, most hits filed as cytotoxic. 0.76% of 410,000 active. AID 588856
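CellTiter-Glo luminescence gave cytotoxicity after 18 hours at 37 degrees C. The cells were HepG2 CAGA-GFP in 1% FBS DMEM, stimulated with 500 pg/mL TGF-beta after compound addition. %Activity was normalised to no-cell wells (complete cell-killing) and DMSO (no toxicity), and curves were fitted and classified.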
ATXN viability = cell viability loss in ATXN counter-screen; 0.49% of 400,000 active; Potency, µM (highest dose often 56.7 µM), hits mostly cytotoxic; S2 cells (HEK-293 line with an ATXN2-luciferase reporter) viability, CellTiter-Fluor protease fluorescence, 24 h; note: nearly all actives have a fitted effect of over 40% in size
TGFb inhibitor = blocks TGF-b signaling. HepG2 CAGA-GFP TGF-b/SMAD3 reporter, GFP fluorescence, 18 h; TGF-beta stimulated, 500 pg/mL final. Potency, µM (titrated, usually from 46.1 µM), without a hit: at the top dose activity, negative = inhibition, hits mostly inhibitors. 1.2% of 410,000 active; note: % is set by controls: 0 for no effect and ±100 for the full control effect; nearly all actives have a fitted effect of over 65% in size
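Read-out: total well GFP (ex488/em500-530) summed from mean per-cell fluorescence. Cells: HEPG2 CAGA-GFP, 1% FBS DMEM, 18 h at 37 degrees C with 500 pg/mL final TGF-beta. Unstimulated wells served as the full-inhibition control; stimulated DMSO wells = 0%.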
HT1080 IDH1KD tx = kills HT-1080 cells with IDH1 knockdown. HT-1080 IDH1 knockdown viability, ATP luminescence, 48 h. 2% of 360,000 active. Potency, µM (highest dose often 46.1 µM), for inactives: at the top dose activity, negative = toxicity, usual class: cytotoxic. AID 686971;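 note: 0% = DMSO wells and -100% = cell-free medium wells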
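% activity derives from luminescence (CellTiter-Glo), normalised to DMSO and no-cell wells. HT-1080-IDH1KD cells, 750/well, had 48 h compound exposure at 37 °C.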
TGFb confirm = confirmation of TGF-b signaling inhibitors in HepG2 reporter cells; Potency, µM (titrated, usually from 46.1 µM), for the others: at the highest dose activity, negative = inhibition, usual class: inhibitors; shares compounds with TGFb inhibitor; 63% of 1,600 active; HepG2 CAGA-GFP TGF-b reporter, GFP fluorescence, 18 h; cells stimulated with TGF-beta, 500 pg/mL; AID 720534; note: % is set by controls: 0 for no effect and ±100 for the full control effect; nearly all actives have a fitted effect of over 65% in size
HepG2 tox-2 = toxic to HepG2 cells in TGF-b counterscreen; HepG2 CAGA-GFP viability, ATP luminescence, 18 h; cells stimulated with TGF-beta, 500 pg/mL; 27% of 1,600 active; shares compounds with TGFb inhibitor; Potency, µM (titrated, usually from 46.1 µM), for inactives: at the highest dose activity, negative = cytotoxicity, actives largely listed as inhibitors; note: % is set by controls: 0 for no effect and ±100 for the full control effect; nearly all actives have a fitted effect of over 70% in size
CCL64 TGFb inh = TGF-b inhibition, CCL64 orthogonal assay; CCL64 CAGA-GFP reporter, TGF-b stimulated, GFP fluorescence, 18 h; shares compounds with TGFb inhibitor; 41% of 1,600 active; Potency, µM (series often up to 46.1 µM), inactives show at the highest dose activity, negative = inhibition, actives largely listed as inhibitors; note: nearly all actives have a fitted effect of over 65% in size
COP TGFb inh = TGF-b inhibition validated with COP promoter; shares compounds with TGFb inhibitor; HepG2 COP-GFP TGF-b reporter, GFP fluorescence, 18 h; cells stimulated by added recombinant TGF-beta; Potency, µM (titrated, usually from 46.1 µM), without a hit: at the highest dose activity, negative = inhibition, actives largely listed as inhibitors; 3% of 1,600 active; AID 720537; note: nearly all actives have a fitted effect of over 70% in size
* = called active by the depositor; i = inactive; ? = inconclusive; . = not tested or not shown; [ ] = another dose, or the depositor's remark. Calls come from the whole dose curve; as a rule, active = well fitted curve in the direction sought with a large enough effect; inconclusive = small, poorly fitted or top-dose-only effect, or another doubt; inactive = no such curve, though single readings can be large; an effect the other way counts as inactive or inconclusive. Potency is the fitted concentration of half-maximal effect.

SMILES | ATXN2 expr inh | HT1080-NT tox | HepG2 tox-1 | ATXN viability | TGFb inhibitor | HT1080 IDH1KD tx | TGFb confirm | HepG2 tox-2 | CCL64 TGFb inh | COP TGFb inh
CCn1cc(C(=O)NCc2ccc(Cl)cc2)c(=O)c2cc(S(=O)(=O)N(C)C3CCCCC3)ccc21 | -14% | . | -25% | i | ? | . | . | . | . | .
CC(C)(C)OC(=O)NCCCC[C@H](NC(=O)c1[nH]cnc1C(=O)Nc1ccc(CNC(=O)OC(C)(C)C)cc1)C(=O)OC(C)(C)C | 0% | ? | -4% | ? | -25% | ? | . | . | . | .
Cc1nc(Nc2ccccc2)sc1C | 30% | -28% | -11% | i | 0% | 7% | . | . | . | .
Cc1ccc2c(c1)N(C(=O)N1CCC(C(=O)NCCC3=CCCCC3)CC1)CC(C)O2 (configuration not stated) | . | . | -5% | . | ? | . | . | . | . | .
C=CCNc1nc(NCCNC(C)=O)c2sc(-c3ccccc3)cc2n1 | -15% | ? | -8% | ? | 12% | -26% | . | . | . | .
COc1cc(OC)cc(C(=O)NCCCCCCNC(=O)c2cc(OC)cc(OC)c2)c1 | 3% | -7% | -31% | i | -81% | -2% | -12% | -7% | 6% | 3%
C[C@H](CO)N1C[C@H](C)[C@@H](CN(C)S(C)(=O)=O)Oc2ccc(NC(=O)Nc3ccc(C(F)(F)F)cc3)cc2C1=O | -9% | 19% | -26% | i | -15% | 15% | . | . | . | .
Cc1cccc2c1-c1sc(C(=O)NCCCN3CCN(c4ccccc4F)CC3)cc1CO2 | -37% | . | -43% | i | 4% | . | . | . | . | .
COc1ccc(OC)c(CCNC(=O)c2c3c(nc4ccccc24)C(=O)N(C2CCCCC2)C3)c1 | . | . | -27% | . | -19% | . | . | . | . | .
CCOc1ccc(CCN2C(=S)N([C@@H](Cc3ccc(O)cc3)CN3CCC[C@@H]3CN3C(=S)NC[C@@H]3CC(C)C)C[C@@H]2Cc2ccc(O)cc2)cc1 | ? | 16µM* | -40% | 7.1µM* | 4.5µM* | 21µM* | 8.2µM* | 12µM* | 5.2µM* | 88%
Cc1ccc(C)c(N2CCN(C(=O)c3cc4c(=O)n(Cc5cccnc5)ccc4nc3C)CC2)c1 | -24% | . | -43% | i | ? | . | . | . | . | .
COc1ccc(-n2nc(C(=O)NCc3ccco3)c3c4ccccc4n(C)c3c2=O)cc1 | . | -25% | 1% | i | 0% | -5% | . | . | . | .
CC(C)C[C@H]1CNC(=S)N1C[C@H]1CCCN1C[C@H](Cc1ccc(O)cc1)N1C[C@H](Cc2ccccc2)N(CC2CCCCCC2)C1=S | 0% | -27% | -20% | ? | ? | -18% | ? | -4% | ? | 3%
O=C1C2C3C=CC(C4CC34)C2C(=O)N1/N=C/c1ccc(-c2ccc([N+](=O)[O-])cc2)o1 (configuration not stated) | -20% | -1% | -8% | i | -2% | -6% | . | . | . | .
COc1cccc(CNc2nc3cc(-c4ccc(C)cc4)sc3c(=O)n2C)c1OC | -2% | -1% | -1% | i | 10µM* | ? | 2.6µM* | ? | 12µM* | 3%
CC(C)CC(NC(=O)c1cccs1)c1nnc(SCc2ccc(Cl)c(Cl)c2)n1C (configuration not stated) | -22% | -21% | -22% | ? | 5.6µM* | -34% | 18µM* | 18µM* | ? | 3%
COC(=O)c1cc2occc2n1CC(=O)Nc1ccc(N(C)C)cc1 | 6% | . | -8% | i | -14% | . | . | . | . | .
CC(=O)c1cccc(NC(=O)/C=C/c2ccc([N+](=O)[O-])s2)c1 | ? | ? | -57% | . | 7.1µM* | ? | 4.1µM* | 12µM* | 2.1µM* | -2%
CCN(C[C@H]1N[C@@](CC)(C(=O)OC)[C@H]2C(=O)N(Cc3ccccc3)C(=O)[C@@H]12)C(=O)Nc1ccc(C)cc1 | 8% | -1% | -25% | i | -21% | -6% | . | . | . | .
Cc1ccc(-c2csc(NC(=O)CCNC(=O)c3ccc(Cl)cc3)n2)cc1 | ? | -7% | -64% | ? | ? | -1% | -17% | 2% | ? | 5%
CCCc1cc(-c2[nH]ncc2-c2ccc(C(=O)OCC)o2)c(O)cc1O | -29% | ? | 20µM* | ? | 10µM* | ? | -14% | 7% | ? | 1%
O=C1c2ccccc2C(=Cc2cccnc2)c2ccccc21 | . | 2% | -20% | ? | -20% | 2% | . | . | . | .
O=C(c1ccc(Cl)c(Cl)c1)N1CCC(=O)N(C(COCc2ccc(Cl)cc2)Cc2ccccc2)CC1 (configuration not stated) | ? | -16% | -28% | ? | 10µM* | ? | 21µM* | ? | ? | 18%
COc1ccccc1NC(=O)c1oc2ccccc2c1NC(=O)Cc1cccs1 | -8% | . | -31% | i | 0% | . | . | . | . | .
Cn1nnnc1Sc1ccc([N+](=O)[O-])cc1Cl | -10% | 2% | -3% | i | 8% | -22% | . | . | . | .
Clc1ccc(-n2nnnc2Sc2ncnc3sccc23)cc1 | ? | 21µM* | -105% | . | 10µM* | ? | 4.6µM* | 16µM* | 2.9µM* | ?
O=C(Nc1ccc(F)c(Cl)c1)C1Cc2c(-c3ccc(Cl)cc3)ccnc2O1 (configuration not stated) | ? | ? | -19% | ? | 16µM* | ? | 10µM* | ? | 18µM* | 82%
CCOC(=O)C1=CCN(S(=O)(=O)c2ccccc2F)C1c1cccc(Cl)c1 (configuration not stated) | -22% | -3% | -18% | ? | 11µM* | -1% | ? | 3% | ? | -1%

From PubChem
